Most compounds without a hit are left out; they make up all but 2.2% or so of the library.
CHT inh: human CHT choline transport inhibition. 310,000 tested, 0.86% active. B-score at 10 µM. CHT-expressing cells, membrane potential dye, choline response; hits give low values. Q9GZV3;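 active means B-score over 3 SD under the library average, and starting fluorescence ratio not unusually high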;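 further: choline stimulus applied at its EC90 after an EC20 pre-addition; B-score computed on integrated fluorescence ratio after choline addition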
Target sequence (Q9GZV3 whole entry, looked up): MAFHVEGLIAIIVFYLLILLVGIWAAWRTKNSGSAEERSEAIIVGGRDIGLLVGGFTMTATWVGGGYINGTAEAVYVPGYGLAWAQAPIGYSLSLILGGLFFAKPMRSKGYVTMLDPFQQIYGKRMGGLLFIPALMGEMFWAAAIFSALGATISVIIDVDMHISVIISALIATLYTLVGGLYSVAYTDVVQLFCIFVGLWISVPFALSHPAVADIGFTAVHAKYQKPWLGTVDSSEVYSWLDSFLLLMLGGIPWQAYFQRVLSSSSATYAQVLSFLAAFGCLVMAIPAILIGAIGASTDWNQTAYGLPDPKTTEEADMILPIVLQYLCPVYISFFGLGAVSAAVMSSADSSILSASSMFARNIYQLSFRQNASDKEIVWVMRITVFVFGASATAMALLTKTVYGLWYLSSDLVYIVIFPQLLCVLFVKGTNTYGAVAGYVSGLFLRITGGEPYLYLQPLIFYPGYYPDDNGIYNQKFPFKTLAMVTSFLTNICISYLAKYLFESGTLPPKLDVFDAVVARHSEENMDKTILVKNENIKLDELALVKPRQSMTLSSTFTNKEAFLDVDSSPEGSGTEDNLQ
VLA-4 inh: inhibition in a human VLA-4 binding assay. P13612. VLA-4 expressing cells, ligand binding flow cytometry. inhibition, % (about 7 µM as worked out from the volumes in the protocol). 330,000 tested, 0.2% active; in the data active means inhibition above about 50%
AI-2 QS modul: modulates the Vibrio harveyi AI-2 quorum sensing system; Vibrio harveyi JMH597 AI-2 luminescence/OD600 ratio, 9 h; hits give low values; strain lacks LuxN and CqsS sensors; 0 = neutral-control median; activity change, % at 7.5 µM; 300,000 tested, 0.4% active; in the data active means activity change below about -75%, passing the limit was not always enough;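 further: luminescence divided by OD600 gain over 9 h not by final OD600 alone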
Platelet DG rel: platelet dense granule release activity; human platelet-rich plasma, SFLLRN dense granule ATP release, luminescence; inhibition, %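 (compounds screened at 7.5 µM in platelet-rich plasma)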; 300,000 tested, 0.22% active; AID 1663;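 active means mean replicate score, as percent of positive control, at or above 50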
CHT allo act: allosterically activates the human high affinity choline transporter. 310,000 tested, 0.49% active. CHT-expressing cells, membrane potential dye, choline EC20; hits give high values; LV-AA mutant CHT in HEK293 cells. B-score at 10 µM;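 active means initial fluorescence not abnormally high and integrated response B-score, plate-corrected, over 3 SD above library mean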
HIF act: HIF pathway transcriptional activation. 300,000 tested, 0.32% active. activation, % at 7.5 µM (by protocol). AID 1910. U2OS HRE-luciferase reporter, luminescence; normalized: DMSO 0%, desferrioxamine 100%;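 active means mean activation of at least 10% of the iron chelator positive control signal, with at least half of replicates also reaching 10%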
Of the large screens only hits and unclear results are named; the others gave an inactive call.

COc1ccc(-c2nc3ccncc3[nH]2)cc1OC	none
O=C(CN1CCC(C(=O)c2ccc(F)cc2)CC1)Nc1ccccc1Cl	none
CC1=Nc2cc(C(=O)O)ccc2Sc2ccc(C)cc21	AI-2 QS modul -90
CN(C(=O)CSc1ncnc2sccc12)c1c(N)n(Cc2ccccc2)c(=O)[nH]c1=O	none
Cc1ccc(Sc2ccc(/C=N/O)cc2[N+](=O)[O-])cc1	AI-2 QS modul -76
CCCN1CCC(NC(=S)Nc2cccc(Cl)c2Cl)CC1	none
Cc1ccc(NC(=O)CCC(=O)N/N=C/c2ccc(O)cc2O)cc1	HIF act 134.8
Nc1nc(CCl)nc(Nc2ccccc2)n1	none
C=CCC1(CC=C)CCCN1Cc1nc(COc2ccccc2)no1	none
COc1cc(OC)cc(C(=O)N2CCN(C(=O)c3cccs3)CC2)c1	none
Nc1nc(Nc2ccc(Cl)cc2)nc2ccccc12	CHT inh -8.3, Platelet DG rel 73
CCCC(=O)N1CCN(c2ccc(NC(=O)c3cc4ccccc4o3)cc2Cl)CC1	CHT inh -7.4
COc1cc2cc(CCCOC(=O)c3ccc(C(F)(F)F)cc3)oc(=O)c2cc1OC	none (no result: CHT inh, AI-2 QS modul, Platelet DG rel, CHT allo act, HIF act)
CN(C)c1ccc(/C=C/c2cc[n+]([O-])cc2)cc1	none
Cc1ccc(O)c(/C=N/NC(=O)CN2CCCC2)c1	HIF act 15
COC(=O)C1C(O)C(C)C(O)C(C)(O)/C=C\C=C(/C)C(=O)Nc2c(C)c(OC(C)=O)c3c(c2O)C(=O)C(C)=C2OCOC(=C23)/C(C)=C/C(C)(O)C(O)C(C)C1O (centres undefined)	AI-2 QS modul -159.8
O=C1CNC(=S)N1CCc1ccccc1Cl	CHT inh -5.11
COc1cc(/C=C2\S/C(=N/S(=O)(=O)c3ccc(C)cc3)NC2=O)c([N+](=O)[O-])cc1OC	CHT inh -7.41
O=S(=O)(c1ccc(NC(=S)NCc2ccncc2)cc1)N1CCCCC1	none
Cc1ccc(-c2nc(CN(C)C)cc(CN(C)C)c2O)cc1	none (no result: AI-2 QS modul, Platelet DG rel, HIF act)
O=C(NCCc1ccccc1)C1CCN(C(=O)c2ccc(F)cc2)CC1	none
NCCCn1c(C(=O)c2cc(Cl)c(N)c(Cl)c2)c2ccc([N+](=O)[O-])cc2[n+]1[O-]	CHT inh -5.46
COc1cc(N/N=C/c2ccc(N(C)C)cc2)ncn1	Platelet DG rel 57
CC(C)c1ccc(-c2cc(C(=O)NN3CCN(C)CC3)c3ccccc3n2)cc1	Platelet DG rel 54
Cc1ccc(/C=N/NC(=O)c2n[nH]c3c2CCCC3)cc1	none
CCCc1nc(NCCCOCC)c2nnn(Cc3ccccc3)c2n1	none
Cc1ccc(C)c(NC(=O)CN(C)C(=O)c2ccc3c(=O)n4c(nc3c2)CCC4)c1	none (no result: CHT inh, AI-2 QS modul, Platelet DG rel, CHT allo act, HIF act)
CC(C)C(c1nnnn1Cc1ccc(F)cc1)N1CCN(C2CCCC2)CC1 (centres undefined)	none
Cc1ccc(NC(=O)CNCc2cccs2)cc1Br	AI-2 QS modul -76
CCC1CCc2sc(C(=O)NCc3ccccn3)cc2C1 (centres undefined)	HIF act 21.9
COc1cccc(CNC(=O)Cc2ccc(S(=O)(=O)N3CCOCC3)s2)c1	none
COc1ccc(CNC(=O)COC(=O)c2cc(S(=O)(=O)N3CCOCC3)ccc2O)cc1OC	none (no result: CHT inh, AI-2 QS modul, Platelet DG rel, CHT allo act, HIF act)
COC(=O)c1cc(N2C(=O)C3C(C2=O)C2(C)C=CC3(C)O2)ccc1Cl (centres undefined)	AI-2 QS modul -238.3
CSc1ccc(/C=C/C(=O)c2ccc(O)cc2)cc1	AI-2 QS modul -93
O/N=C/c1ccnc(SCc2ccc(Cl)cc2)n1	none (no result: Platelet DG rel, HIF act)
NC(=O)c1ccccc1NC(=O)C(c1ccccc1)c1ccccc1	none
CCc1ccc(C(=O)Nn2cnc3ccccc3c2=O)cc1	AI-2 QS modul -80
CSc1ccccc1NS(=O)(=O)c1cccc2nonc12	none
Oc1ccccc1C(=S)N1CCN(C(=S)c2ccccc2O)CC1	none
Nc1nc(N2CCN(C/C=C/c3ccccc3)CC2)nc2ccccc12	CHT inh -6.8 (no result: AI-2 QS modul, Platelet DG rel, HIF act)
COc1ccc(CCN2C(=O)N(c3ccc(OC)cc3)C(=O)C2CC(=O)Nc2ccccc2)cc1 (centres undefined)	none
Cc1cc(Cl)n2c(nc3cc(F)c(F)cc32)c1C#N	AI-2 QS modul -96, HIF act 9.5 (no result: CHT inh, VLA-4 inh, CHT allo act)
Cc1ccc2c(c1)c(C1=c3ccccc3=NC1=O)c(O)n2C	none
Cc1cc(C)n(CCC(=O)N/N=C/c2c(O)ccc3ccccc23)n1	HIF act 17
O=C(c1ccco1)N1N=C(c2ccco2)CC1c1ccc(Cl)cc1Cl (centres undefined)	none (no result: CHT inh, AI-2 QS modul, Platelet DG rel, CHT allo act, HIF act)
O=C(CCCSc1nc2ccccc2[nH]1)NC1CCCCC1	none
COc1ccc(-n2c(C)c(C(C)=O)c(C(C)=O)c2C)cc1OC	Platelet DG rel 53
CSc1nccc(Nc2ccccc2)c1C#N	none
COc1cccc(/C=N/NC(=O)c2nc(-c3ccccc3)cc(-c3ccccc3)n2)c1O	HIF act 11
COc1ccc(NC(=O)N2CCc3ccccc32)cc1	Platelet DG rel 53
COc1ccccc1OCC(=O)N/N=C/c1cccc2cccnc12	none
O=[N+]([O-])c1ccc(N/N=C/c2cccc(O)c2)cc1	AI-2 QS modul -85.9
COc1ccc(CCNC(=O)CSc2nc(N)c3c(C)c(C)oc3n2)cc1OC	Platelet DG rel 74
CCCCCCC1CCC(c2nc(-c3ccncc3)no2)CC1 (centres undefined)	HIF act 35
Cc1ccc(Nc2nc(N)c3ccccc3n2)cc1Cl	Platelet DG rel 52
COc1ccc(N/N=C(/N=Nc2nc(C)cc(=O)[nH]2)c2ccccc2)cc1	HIF act 142.8
COc1cccc(/C=N\NC(=O)c2ccc(Cn3cc(Br)c([N+](=O)[O-])n3)o2)c1O	HIF act 18
CN(C)c1ccc(O)c2c1CC1CC3C(N(C)C)C(=O)C(C(N)=O)=C(O)[C@@]3(O)C(=O)C1=C2O (some centres undefined)	AI-2 QS modul -120
O=C(O)C(Cc1ccccc1)N1C(=O)c2c(Cl)c(Cl)c(Cl)c(Cl)c2C1=O (centres undefined)	none
COc1ccc(C(C)(C)C)cc1NC(=O)C1CC(=O)N(C2CCCC2)C1 (centres undefined)	none (no result: CHT inh, AI-2 QS modul, Platelet DG rel, CHT allo act, HIF act)
CC(C)c1ccc(Nc2c([N+](=O)[O-])c(=O)n(C)c3ccccc23)cc1	none
CCOc1cccc(-c2c(C(=O)N/N=C/c3ccc(Br)cc3)nnn2-c2nonc2N)c1	HIF act 10
COc1ccccc1-c1cc(C(F)(F)F)nc(S(=O)(=O)CCCC(=O)O)n1	none

Screens from PubChem.
